The source of these data is ChEMBL document CHEMBL3433997, “St. Jude Leishmania screening dataset” (2016).

Holding throughout (assay type): functional
Experiment [1] has as its target Solute carrier family 2, facilitated glucose transporter member 1 (Homo sapiens) (UniProt P11166). The experiment can be described thus: ST_JUDE_LEISH: Cytotoxicity at 2uM final concentration against transgenic Leishmania Mexicana promastigotes LmGLUT1 that are glucose transport deficient and complemented with the human glucose transporter GLUT1. Activity is measured by DNA content using SYBR green in vitro.

For experiment [2], the target named is Hexose transporter 1 (Plasmodium falciparum) (UniProt O97467). The experiment can be described thus: ST_JUDE_LEISH: Cytotoxicity at 2uM final concentration against transgenic Leishmania Mexicana promastigotes LmPfHT that are glucose transport deficient and complemented with the Plasmodium falciparum hexose transporter. Activity is measured by DNA content using SYBR green in vitro.

Experiment [3] deals with Glucose transporter (Leishmania mexicana) (UniProt O61059). The experiment can be described thus: ST_JUDE_LEISH: Cytotoxicity at 2uM final concentration against transgenic Leishmania Mexicana promastigotes LmGT2 that are glucose transport deficient and complemented with the L. Mexicana glucose transporter 2. Activity is measured by DNA content using SYBR green in vitro.

Solute carrier family 2, facilitated glucose transporter member 1 (Homo sapiens), sequence (P11166 whole entry): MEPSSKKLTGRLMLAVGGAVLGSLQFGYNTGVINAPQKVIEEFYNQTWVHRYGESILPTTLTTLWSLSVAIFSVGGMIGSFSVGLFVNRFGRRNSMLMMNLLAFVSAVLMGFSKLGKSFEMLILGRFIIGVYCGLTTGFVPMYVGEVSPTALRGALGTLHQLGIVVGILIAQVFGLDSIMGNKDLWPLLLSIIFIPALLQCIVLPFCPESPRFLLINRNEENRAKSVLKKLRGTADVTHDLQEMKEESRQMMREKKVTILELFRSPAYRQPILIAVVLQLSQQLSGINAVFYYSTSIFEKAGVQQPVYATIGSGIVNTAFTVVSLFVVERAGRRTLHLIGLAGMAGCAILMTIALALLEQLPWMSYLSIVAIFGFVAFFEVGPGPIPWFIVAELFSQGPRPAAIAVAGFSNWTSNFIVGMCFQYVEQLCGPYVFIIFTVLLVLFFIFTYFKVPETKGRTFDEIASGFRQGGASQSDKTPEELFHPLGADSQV

Consider `COCc1cccc(-c2cc(-c3ccc(S(C)(=O)=O)cc3)cnc2N)c1`, for which the values for the inhibition in experiment [1], in experiment [2] and in experiment [3] were -0.03%, -0.46% and -5.63%, respectively.

On to `COc1ccc(CNCC2CCC(CNCCc3ccccc3)CC2)cc1Cl` (stereo not given), for which the figures for the inhibition in experiment [1], in experiment [2] and in experiment [3] were 1.1%, 2.42% and 2.3%, respectively.

With `Cc1nc(N)nc(N)c1OCCCOc1ccccc1Br`, the inhibition was determined as 46.9% in experiment [1], 61.8% in experiment [2] and 43.6% in experiment [3].

Regarding `Cc1nc2ccccc2c(=O)n1NCc1ccc(Cl)c(Cl)c1`, the inhibition in experiment [1] is -1.5%; in experiment [2], -1.58%; in experiment [3], 0.11%.

`CCN(CCCN1CCCCC1)c1cc(C)nc(Nc2ccc(Oc3ccccc3)cc2)n1`: the results for the inhibition in experiment [1], in experiment [2] and in experiment [3] were 5.66%, 5.07% and 5.44%, respectively.

`O=C(/C=C/c1ccc(Cl)cc1Cl)NCCCCCN1CCC(c2c[nH]c3ccccc23)CC1`: the inhibition was -2.21% in experiment [1], 0.6% in experiment [2] and 1.57% in experiment [3].

For the compound `CCCCCC(=O)N1CCOC(CCN2CCc3c(c4ccccc4n3C)C2)(c2ccc(Cl)c(Cl)c2)C1` (stereo not given), the inhibition in experiment [1] turned out to be 10.5%; in experiment [2] it was 7.81%; in experiment [3], 9.52%.

On to `Cc1noc(C)c1-c1ccc2c(Nc3ccc([N+](=O)[O-])cc3)c(C(N)=O)cnc2c1`, for which the inhibition in experiment [1] is -0.67%; in experiment [2], -0.09%; in experiment [3], -0.76%.

As to `Cc1cc(N[C@@H](Cc2ccccc2)C(=O)NCc2cccc(F)c2)nc(NCCc2cccnc2)n1`, the figures for the inhibition in experiment [1], in experiment [2] and in experiment [3] were 10.4%, 12.9% and 12.3%, respectively.

On to `Cc1ccc2[nH]c(C)cc(=NN=Cc3ccccc3F)c2c1`, for which the results for the inhibition in experiment [1], in experiment [2] and in experiment [3] were 13.5%, 12.6% and 8.78%, respectively.

Consider `CC1CCC(C[C@@H](C(=O)N[C@@H](CCC(=O)N2CCCCC2)C(=O)Nc2nccs2)[C@H](C(C)C)N(O)C=O)CC1` (stereo not given in full), for which the inhibition was found to be 3.85% in experiment [1], 4.16% in experiment [2] and 3.44% in experiment [3].

Consider `COc1c(C2=CCN(CCCCNC(=O)c3ccc(-c4ccc(C#N)cc4)cc3)CC2)ccc2c1CCCC2`, for which the inhibition in experiment [1] was 0.4%; in experiment [2] it was -0.52%; in experiment [3], 0.06%.

For the compound `Cc1cccc(Nc2nc(N[C@@H]3CCCNC3)nc3cc[nH]c(=O)c23)c1`, the inhibition turned out to be 92.3% in experiment [1], 85.2% in experiment [2] and 83.4% in experiment [3].

`Cc1ccc(C)c(Cn2ccc3nc(Cl)nc(Cl)c32)c1`: the inhibition in experiment [1] stood at 7.99%; in experiment [2], 5.11%; in experiment [3], 0.45%.

With `COc1cccc(Nc2c(C(N)=O)cnc3ccc(-c4ccc([S+](C)[O-])cc4)cc23)c1` (stereo not given), the inhibition was 2.64% in experiment [1], 4.5% in experiment [2] and 0.66% in experiment [3].

Regarding `COc1ccc2c(c1C1CCN(CCCCNC(=O)c3ccc(NC(=O)c4ccc(Cl)cc4)cc3)CC1)CCCC2`, the results for the inhibition in experiment [1], in experiment [2] and in experiment [3] were -1.16%, -1.03% and -1.07%, respectively.

Consider `CN1CCN(CC(=O)Nc2cccc(-c3cccc(-c4nc5ccccc5[nH]4)c3)c2)CC1`, for which the inhibition was -0.57% in experiment [1], -0.37% in experiment [2] and -3.47% in experiment [3].

Turning to `Cc1cc(N[C@@H](Cc2ccccc2)C(=O)Nc2ccccc2)nc(NCCc2ccccn2)n1`, the values for the inhibition in experiment [1], in experiment [2] and in experiment [3] were 4.62%, 4.95% and 3.53%, respectively.

For `CN(C)Cc1ccc(O)c(-c2ccc(C(C)(C)C)cc2)n1`, the inhibition was -0.79% in experiment [1], 0.1% in experiment [2] and 2.74% in experiment [3].

For `CN1CCN(c2ccnc3ccc(NC(=O)Cc4ccc(Br)c5ccccc45)cc23)CC1`, the inhibition was 0.81% in experiment [1], 0.37% in experiment [2] and 2.02% in experiment [3].

With `COCCCNc1nc2cc(OC)c(OC)cc2c2nc(-c3ccccc3)nn12`, the inhibition in experiment [1] was 2.53%; in experiment [2], 1.16%; in experiment [3] it was 0.85%.

As for `O=c1c(Br)ccccc1Br`, the inhibition in experiment [1] amounted to 1.2%; in experiment [2] it was 3.16%; in experiment [3] it was 2.97%.

As for `Cc1nnc2c(NC(=O)NC3CCCC3)cc3cc(-c4ccc(CN5CCN(C)CC5)cc4)ccc3n12`, the inhibition in experiment [1] came to 7.2%; in experiment [2] it was 4.95%; in experiment [3] it was 4.79%.

For `O=C(/C=C/C=C/c1ccccc1)NCCCCCN1CCC(c2c[nH]c3ccccc23)CC1`, the inhibition is 3.2% in experiment [1], 4.23% in experiment [2] and 1.69% in experiment [3].

On to `CCC(C)(C)c1ccc(OCC(O)CN2CCCCC2)c(C(C)(C)CC)c1` (stereo not given), for which the inhibition in experiment [1] was found to be 14.6%; in experiment [2], 15.2%; in experiment [3], 13.2%.

With `c1ccc(-c2cc(NCCCn3ccnc3)nc(-c3cccnc3)n2)cc1`, the figures for the inhibition in experiment [1], in experiment [2] and in experiment [3] were 2.2%, 3.19% and 0.94%, respectively.

Turning to `Cc1c(C(=O)N2CCCC(C(F)(F)F)C2)sc2cccc(F)c12` (stereo not given), the inhibition in experiment [1] was determined as 8.1%; in experiment [2] it was 6.02%; in experiment [3], 5.83%.

Turning to `O=C(Nc1cccc(-c2cccc(-c3nc4cc(C(F)(F)F)ccc4[nH]3)c2)c1)c1c[nH]cn1`, the inhibition in experiment [1] was 1.86%; in experiment [2] it was 3.96%; in experiment [3] it was -1.42%.

On to `CC1CN(c2cnn(C/C=C/c3ccc(NC(=O)c4ccc([N+](=O)[O-])cc4)cc3)c(=O)c2Cl)CC(C)N1` (stereo not given), for which the inhibition in experiment [1] is -0.1%; in experiment [2], 1.74%; in experiment [3] it was 0.18%.

As for `NCC(NC(=O)c1ccc(-c2c[nH]c3ncccc23)s1)c1ccccc1` (stereo not given), the inhibition in experiment [1] came out at 51.9%; in experiment [2] it was 56.6%; in experiment [3], 25.9%.

For `CC(C)(C)c1ccc2[nH]c(-c3ccc(/C=C/C(=O)NCc4ccc(Cl)c(Cl)c4)cc3)nc2c1`, the inhibition in experiment [1] worked out at 6%; in experiment [2] it was 6.31%; in experiment [3], 1.89%.

Consider `COc1ccc2nccc(NC(=O)OC3CCC(NCc4ccc5c(n4)NC(=O)CS5)CC3)c2c1` (stereo not given), for which the inhibition came to 4.53% in experiment [1], 4.67% in experiment [2] and 3.92% in experiment [3].

Regarding `CNc1ccc(CNCc2cccc(-c3ccc(-c4nc5ccccc5[nH]4)s3)c2)cc1`, the inhibition in experiment [1] came to 1.37%; in experiment [2], 1.02%; in experiment [3] it was 0.87%.

For the compound `COc1ccc(Br)cc1/C=C/C(=O)Nc1cccc(C2CCCN(C)C2)c1` (stereo not given), the inhibition in experiment [1] stood at 6.13%; in experiment [2] it was 5.55%; in experiment [3], 7.45%.

Turning to `CCCNC(=O)C1Cc2c([nH]c3cc(Br)ccc23)C2(CCN(CCc3ccccc3)CC2)N1` (stereo not given), the figures for the inhibition in experiment [1], in experiment [2] and in experiment [3] were 2.03%, 1.9% and 1.75%, respectively.

A word on the inhibition: it is the relative decrease from the control value, in per cent.
